Over roughly 2,900 compounds, “NF-kB SEAP reporter activity, fold change vs agonist alone” has its median near 0.99; the highest 2% begin near 2.6. The sample holds the highest values, similar compounds and a random draw of the others, so the mix is not that of the screen.
Columns and labels:
RAW-Dual [1] = assay: NF-kB SEAP reporter activity, fold change vs agonist alone; higher = enhanced NF-kB activity; conditions: cytotoxicity flag (confluency mask): not cytotoxic
In short: (§1)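 Supernatant from RAW-Dual macrophages was read after 20 hours for IRF by QuantiLuc luminescence and for NF-κB by QuantiBlue absorbance at 620 nm. The cells (50,000 cells/well in DMEM, 384-well plates, 37 °C, 5% CO2) had received 50 nL of library stock by pin tool and, 1 h later, a PRR agonist. Reporter activity is expressed relative to agonist-alone wells as fold change, and wells were flagged cytotoxic if IncuCyte confluency was under 70% of agonist controls in both mask sets.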

RAW-Dual [2] = assay: NF-kB SEAP reporter activity, fold change vs agonist alone; cytotoxicity flag (confluency mask): not cytotoxic; higher = enhanced NF-kB activity
In short: as §1

[3] = library stock concentration (final ~1000-fold dilution): 10 mM, agonist: Imiquimod (TLR7) […]
[4] = library stock concentration (final ~1000-fold dilution): 10 mM, agonist: MPLA (TLR4) […]
[5] = agonist: ODN 1826 (TLR9) 0.5 ug/mL
[6] = agonist: Pam2CSK4 (TLR2/6) 0.1 ug/mL
[7] = agonist: Pam3CSK4 (TLR2/1) 0.1 ug/mL
[8] = library stock concentration (final ~1000-fold dilution): .1 mM, agonist: Imiquimod (TLR7) […]
[9] = library stock concentration (final ~1000-fold dilution): .1 mM, agonist: MPLA (TLR4) […]

CCN(CC)C(=O)C1(c2ccccc2)CC1CN.Cl (configuration not stated)
NF-kB SEAP reporter activity (RAW-Dual [1]; [3]): 1.02
NF-kB SEAP reporter activity (RAW-Dual [1]; [4]): 1.1

CCN(CC)C(=O)C1(c2ccccc2)CC1CN.Cl (configuration not stated) (library stock concentration (final ~1000-fold dilution): 10 mM)
NF-kB SEAP reporter activity (RAW-Dual [2]; agonist: LPS (TLR4) 0.1 ug/mL): 0.999
NF-kB SEAP reporter activity (RAW-Dual [2]; [5]): 0.858
NF-kB SEAP reporter activity (RAW-Dual [2]; [6]): 0.856
NF-kB SEAP reporter activity (RAW-Dual [2]; [7]): 1.18

CC(=O)O.NCc1ccc(S(N)(=O)=O)cc1 (library stock concentration (final ~1000-fold dilution): 10 mM)
NF-kB SEAP reporter activity (RAW-Dual [2]; agonist: LPS (TLR4) 0.1 ug/mL): 1.04
NF-kB SEAP reporter activity (RAW-Dual [2]; [5]): 1.01
NF-kB SEAP reporter activity (RAW-Dual [2]; [6]): 0.927
NF-kB SEAP reporter activity (RAW-Dual [2]; [7]): 1.23

CC(=O)O.NCc1ccc(S(N)(=O)=O)cc1
NF-kB SEAP reporter activity (RAW-Dual [1]; [3]): 1.17
NF-kB SEAP reporter activity (RAW-Dual [1]; [4]): 1.03

CC1(C)CC(=O)c2c(C(F)(F)F)nn(-c3ccc(C(N)=O)c(NC4CCC(OC(=O)CN)CC4)c3)c2C1 (configuration not stated)
NF-kB SEAP reporter activity (RAW-Dual [1]; [3]): 0.916
NF-kB SEAP reporter activity (RAW-Dual [1]; [4]): 0.907

CC1(C)CC(=O)c2c(C(F)(F)F)nn(-c3ccc(C(N)=O)c(NC4CCC(OC(=O)CN)CC4)c3)c2C1 (configuration not stated) (library stock concentration (final ~1000-fold dilution): 10 mM)
NF-kB SEAP reporter activity (RAW-Dual [2]; agonist: LPS (TLR4) 0.1 ug/mL): 0.226
NF-kB SEAP reporter activity (RAW-Dual [2]; [5]): 0.929
NF-kB SEAP reporter activity (RAW-Dual [2]; [6]): 0.113
NF-kB SEAP reporter activity (RAW-Dual [2]; [7]): 0.234

CC#CC(=O)N1CCC(n2c(=O)n(-c3ccc(Oc4ccccc4)cc3)c3c(N)ncnc32)C1.Cl (configuration not stated) (library stock concentration (final ~1000-fold dilution): 10 mM)
NF-kB SEAP reporter activity (RAW-Dual [2]; agonist: LPS (TLR4) 0.1 ug/mL): 0.647
NF-kB SEAP reporter activity (RAW-Dual [2]; [5]): 0.662
NF-kB SEAP reporter activity (RAW-Dual [2]; [6]): 0.378
NF-kB SEAP reporter activity (RAW-Dual [2]; [7]): 0.517

CC#CC(=O)N1CCC(n2c(=O)n(-c3ccc(Oc4ccccc4)cc3)c3c(N)ncnc32)C1.Cl (configuration not stated)
NF-kB SEAP reporter activity (RAW-Dual [1]; [3]): 0.734
NF-kB SEAP reporter activity (RAW-Dual [1]; [4]): 0.814

CCOC(=O)C=P(c1ccccc1)(c1ccccc1)c1ccccc1 (library stock concentration (final ~1000-fold dilution): 10 mM)
NF-kB SEAP reporter activity (RAW-Dual [2]; agonist: LPS (TLR4) 0.1 ug/mL): 0.964
NF-kB SEAP reporter activity (RAW-Dual [2]; [5]): 0.875
NF-kB SEAP reporter activity (RAW-Dual [2]; [6]): 0.894
NF-kB SEAP reporter activity (RAW-Dual [2]; [7]): 0.912

CCOC(=O)C=P(c1ccccc1)(c1ccccc1)c1ccccc1
NF-kB SEAP reporter activity (RAW-Dual [1]; [3]): 0.715
NF-kB SEAP reporter activity (RAW-Dual [1]; [4]): 1.05

O=C(NCC(O)CN1CCc2ccccc2C1)c1ccnc(NC2CCC2)c1 (configuration not stated) (library stock concentration (final ~1000-fold dilution): 10 mM)
NF-kB SEAP reporter activity (RAW-Dual [2]; agonist: LPS (TLR4) 0.1 ug/mL): 0.908
NF-kB SEAP reporter activity (RAW-Dual [2]; [5]): 0.581
NF-kB SEAP reporter activity (RAW-Dual [2]; [6]): 1.03
NF-kB SEAP reporter activity (RAW-Dual [2]; [7]): 0.884

O=C(NCC(O)CN1CCc2ccccc2C1)c1ccnc(NC2CCC2)c1 (configuration not stated)
NF-kB SEAP reporter activity (RAW-Dual [1]; [3]): 0.885
NF-kB SEAP reporter activity (RAW-Dual [1]; [4]): 0.997

CN(c1ncccc1CNc1nc(Nc2ccc3c(c2)CC(=O)N3)ncc1C(F)(F)F)S(C)(=O)=O.O=S(=O)(O)c1ccccc1 (library stock concentration (final ~1000-fold dilution): 10 mM)
NF-kB SEAP reporter activity (RAW-Dual [2]; agonist: LPS (TLR4) 0.1 ug/mL): 0.207
NF-kB SEAP reporter activity (RAW-Dual [2]; [5]): 0.982
NF-kB SEAP reporter activity (RAW-Dual [2]; [6]): 0.147
NF-kB SEAP reporter activity (RAW-Dual [2]; [7]): 0.882

CN(c1ncccc1CNc1nc(Nc2ccc3c(c2)CC(=O)N3)ncc1C(F)(F)F)S(C)(=O)=O.O=S(=O)(O)c1ccccc1
NF-kB SEAP reporter activity (RAW-Dual [1]; [3]): 1.02
NF-kB SEAP reporter activity (RAW-Dual [1]; [4]): 0.953

CC(C)(F)CC(NC(c1ccc(-c2ccc(S(C)(=O)=O)cc2)cc1)C(F)(F)F)C(=O)NC1(C#N)CC1 (configuration not stated)
NF-kB SEAP reporter activity (RAW-Dual [1]; [3]): 0.932
NF-kB SEAP reporter activity (RAW-Dual [1]; [4]): 1.02

CC(C)(F)CC(NC(c1ccc(-c2ccc(S(C)(=O)=O)cc2)cc1)C(F)(F)F)C(=O)NC1(C#N)CC1 (configuration not stated) (library stock concentration (final ~1000-fold dilution): 10 mM)
NF-kB SEAP reporter activity (RAW-Dual [2]; agonist: LPS (TLR4) 0.1 ug/mL): 0.968
NF-kB SEAP reporter activity (RAW-Dual [2]; [5]): 1.15
NF-kB SEAP reporter activity (RAW-Dual [2]; [6]): 0.937
NF-kB SEAP reporter activity (RAW-Dual [2]; [7]): 0.97

COc1ccc2c(-c3ccc(O)c(C)c3)ccnc2c1
NF-kB SEAP reporter activity (RAW-Dual [1]; [8]): 0.339
NF-kB SEAP reporter activity (RAW-Dual [1]; [9]): 1.1

Cc1cc(-c2ccnc3cc(O)ccc23)ccc1O
NF-kB SEAP reporter activity (RAW-Dual [1]; [8]): 1.38
NF-kB SEAP reporter activity (RAW-Dual [1]; [9]): 2.06
